The panel holds about 79,000 compounds, 15% with a hit somewhere; the sample as a whole holds those more often. Activity calls are given as the source filed them. Cut-off read from the data, not from the text of the source: active = growth inhibition above about 70%; inactive = the rest.
Tests used:
[1] = NCI Yeast Anticancer Drug Screen. Data for the rad52 strain (AID 147);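 note: 0% = growth of vehicle-treated control cultures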; details: S. cerevisiae rad52 mutant growth inhibition, stronger effect = higher value
Procedure, shortened: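 Genetically altered yeast (DNA damage repair defect) treated with compound; inhibition calculated relative to vehicle.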

[2] = NCI Yeast Anticancer Drug Screen. Data for the wt1 strain (AID 149);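 note: 0% = growth of vehicle-treated wt1 cultures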; details: S. cerevisiae wt1 strain (SPY 50644) growth inhibition, stronger effect = higher value
Procedure, shortened: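 Readout: yeast growth inhibition, normalised to vehicle controls, in the wt1 strain exposed to test compounds.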

[3] = NCI Yeast Anticancer Drug Screen. Data for the rad50EPP+ strain (AID 151);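 note: 0% = growth of vehicle-treated control cultures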; details: S. cerevisiae rad50 mutant strain, stronger effect = higher value
Procedure, shortened: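 Strain rad50EPP+; compound exposure; % growth inhibition vs vehicle.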

[4] = NCI Yeast Anticancer Drug Screen. Data for the mgt1 strain (AID 153); details: S. cerevisiae mgt1 mutant growth inhibition, stronger effect = higher value
Procedure, shortened: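 Read-out: yeast growth inhibition vs vehicle control. Strain mgt1, drawn from a panel altered in DNA damage repair or cell cycle control.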

[5] = NCI Yeast Anticancer Drug Screen. Data for the rad50 strain (AID 155);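 note: 0% = growth of vehicle-only cultures of the same strain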; details: S. cerevisiae rad50 strain growth inhibition, stronger effect = higher value
Procedure, shortened: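 Compounds were tested on a yeast strain with an engineered DNA damage repair alteration; the reported value is growth inhibition normalised to vehicle treatment.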

[6] = NCI Yeast Anticancer Drug Screen. Data for the mec2-1 strain (AID 157); details: S. cerevisiae mec2-1 strain, stronger effect = higher value
Procedure, shortened: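 Cells of the genetically defined mec2-1 yeast strain are incubated with test compound. Inhibition of growth is calculated against vehicle-treated controls.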

[7] = NCI Yeast Anticancer Drug Screen. Data for the rad14 strain (AID 159);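 note: 0% = growth of vehicle-treated control cultures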; details: S. cerevisiae rad14 strain growth inhibition, stronger effect = higher value
Procedure, shortened: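 Compound-treated yeast with a defined DNA-repair lesion; growth inhibition normalised to vehicle-treated cultures.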

[8] = NCI Yeast Anticancer Drug Screen. Data for the sgs1 mgt1 strain (AID 161);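 note: 0% = growth of cultures given vehicle only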; details: S. cerevisiae sgs1 mgt1 strain, stronger effect = higher value
Procedure, shortened: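 Read-out: growth inhibition vs vehicle controls. Cells: mutant yeast strain deficient in DNA damage repair.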

[9] = NCI Yeast Anticancer Drug Screen. Data for the CLN2oe strain (AID 163);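 note: 0% = growth of vehicle-only control cultures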; details: S. cerevisiae CLN2oe strain, stronger effect = higher value
Procedure, shortened: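 Strain altered in cell-cycle control, incubated with compound; growth compared to solvent-treated controls.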

[10] = NCI Yeast Anticancer Drug Screen. Data for the cln2 rad14 strain (AID 165);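 note: 0% = growth equal to vehicle treated cultures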; details: S. cerevisiae cln2 rad14 strain, stronger effect = higher value
Procedure, shortened: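 The screen exposed genetically defined yeast (cln2 rad14) to test compounds and scored growth inhibition relative to vehicle-treated controls.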

[11] = NCI Yeast Anticancer Drug Screen. Data for the bub3 strain (AID 167); details: S. cerevisiae bub3 mutant strain, stronger effect = higher value
Procedure, shortened: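 Growth of a checkpoint-deficient yeast mutant is measured after compound exposure. Values represent inhibition relative to vehicle.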

[12] = NCI Yeast Anticancer Drug Screen. Data for the wt2 strain (AID 169);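 note: 0% = growth of vehicle-treated yeast cultures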; details: S. cerevisiae wt2 strain growth inhibition, stronger effect = higher value
Procedure, shortened: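 Steps: yeast strain treated with compound; growth recorded; inhibition calculated relative to cultures given vehicle alone.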

[13] = NCI Yeast Anticancer Drug Screen. Data for the mlh1 strain (AID 171);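 note: 0% = growth of vehicle-treated control cultures of the same strain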; details: S. cerevisiae mlh1 strain growth inhibition, stronger effect = higher value
Procedure, shortened: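 Yeast screen: mutant strain plus compound, growth scored against vehicle control wells.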

[14] = NCI Yeast Anticancer Drug Screen. Data for the sgs1 strain (AID 173);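 note: 0% = growth of vehicle-only control cultures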; details: S. cerevisiae sgs1 mutant, stronger effect = higher value
Procedure, shortened: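 Inhibition of yeast growth served as the measure. The mutant strain was treated with each compound, and growth was normalised to cultures receiving vehicle alone.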

[15] = NCI Yeast Anticancer Drug Screen. Data for the mlh1 rad18 strain (AID 175); details: S. cerevisiae mlh1 rad18 strain growth inhibition, stronger effect = higher value
Procedure, shortened: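 Compound-treated yeast growth, normalised to vehicle controls. Strain bears defined DNA repair mutations.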

[16] = NCI Yeast Anticancer Drug Screen. Data for the rad18 strain (AID 177); details: S. cerevisiae rad18 mutant growth inhibition, stronger effect = higher value
Procedure, shortened: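 Inhibition values reflect reduced yeast growth compared with vehicle-treated controls, using a strain engineered with a DNA damage repair defect.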

[17] = at 5.0 µM (retest, dose inferred, filed as 0.5)
[18] = at 50.0 µM (retest, dose inferred, filed as 5.0)

Measured: growth inhibition

COc1ccc(C2C3=C(COC3=O)OC(C)(C)Oc3cc4c(cc32)OCO4)cc1OC (stereo unspecified)
inactive: [1]; at 1.2 µM 17% | [1]; at 3.7 µM 19% | [1]; at 11.0 µM 11% | [1]; at 33.0 µM 47% | [2]; at 1.2 µM 9% | [2]; at 3.7 µM 10% | [2]; at 11.0 µM 13% | [2]; at 33.0 µM 23% | [3]; at 1.2 µM 5% | [3]; at 3.7 µM 4% | [3]; at 11.0 µM 4% | [3]; at 33.0 µM 4% | [3]; at 100.0 µM 12% | [4]; at 1.2 µM 27% | [4]; at 3.7 µM 26% | [4]; at 11.0 µM 31% | [4]; at 33.0 µM 54% | [5]; at 1.2 µM 15% | [5]; at 3.7 µM 26% | [5]; [17] 0% | [5]; at 11.0 µM 33% | [5]; at 33.0 µM 57% | [6]; at 1.2 µM 25% | [6]; at 3.7 µM 29% | [6]; [17] 9% | [6]; at 11.0 µM 33% | [6]; at 33.0 µM 58% | [6]; [18] 65% | [7]; at 1.2 µM 11% | [7]; at 3.7 µM 5% | [7]; at 11.0 µM 5% | [7]; at 33.0 µM 30% | [8]; [17] -9% | [8]; [18] 50% | [9]; at 1.2 µM 11% | [9]; at 3.7 µM 17% | [9]; at 11.0 µM 10% | [9]; at 33.0 µM 18% | [10]; [17] -1% | [10]; [18] 57% | [11]; at 1.2 µM -47% | [11]; at 3.7 µM -56% | [11]; [17] -9% | [11]; at 11.0 µM -33% | [11]; at 33.0 µM 24% | [12]; at 1.2 µM 5% | [12]; at 3.7 µM 2% | [12]; at 11.0 µM 8% | [12]; at 33.0 µM 26% | [13]; at 1.2 µM -11% | [13]; at 3.7 µM 0% | [13]; at 11.0 µM 6% | [13]; at 33.0 µM 57% | [14]; at 1.2 µM 37% | [14]; at 3.7 µM 23% | [14]; at 11.0 µM 27% | [14]; at 33.0 µM 61% | [15]; [17] -1% | [16]; at 1.2 µM -4% | [16]; at 3.7 µM 5% | [16]; at 11.0 µM 7% | [16]; at 33.0 µM 41%
active: [1]; at 100.0 µM 93% | [2]; at 100.0 µM 94% | [4]; at 100.0 µM 94% | [5]; [18] 91% | [5]; at 50.0 µM 97% | [5]; at 100.0 µM 90% | [6]; at 50.0 µM 96.1% | [6]; at 100.0 µM 95% | [7]; at 100.0 µM 91% | [8]; at 50.0 µM 96.7% | [9]; at 100.0 µM 90% | [10]; at 50.0 µM 91.6% | [11]; [18] 86% | [11]; at 50.0 µM 96.3% | [11]; at 100.0 µM 88% | [12]; at 100.0 µM 90% | [13]; at 100.0 µM 94% | [14]; at 100.0 µM 94% | [15]; [18] 96% | [15]; at 50.0 µM 97.5% | [16]; at 100.0 µM 94%

O=C(c1ccc([N+](=O)[O-])cc1)C1N=NCC1c1ccccc1 (stereo unspecified)
inactive: [1]; at 1.2 µM 2% | [1]; at 3.7 µM 5% | [1]; at 11.0 µM 6% | [1]; at 33.0 µM 7% | [1]; at 100.0 µM 45% | [2]; at 1.2 µM 2% | [2]; at 3.7 µM 1% | [2]; at 11.0 µM 4% | [2]; at 33.0 µM 1% | [2]; at 100.0 µM 9% | [3]; at 1.2 µM -2% | [3]; at 3.7 µM -3% | [3]; at 11.0 µM -2% | [3]; at 33.0 µM 9% | [3]; at 100.0 µM 37% | [4]; at 1.2 µM -4% | [4]; at 3.7 µM -2% | [4]; at 11.0 µM 0% | [4]; at 33.0 µM 19% | [4]; at 100.0 µM 62% | [5]; at 1.2 µM 4% | [5]; at 3.7 µM 4% | [5]; [17] 13% | [5]; at 11.0 µM 5% | [5]; at 33.0 µM 7% | [5]; [18] 11% | [5]; at 50.0 µM 31% | [5]; at 100.0 µM 34% | [6]; at 1.2 µM -2% | [6]; at 3.7 µM 1% | [6]; [17] 0% | [6]; at 11.0 µM 1% | [6]; at 33.0 µM 1% | [6]; [18] 22% | [6]; at 50.0 µM 20.8% | [6]; at 100.0 µM 45% | [7]; at 1.2 µM 1% | [7]; at 3.7 µM 2% | [7]; at 11.0 µM 6% | [7]; at 33.0 µM 13% | [7]; at 100.0 µM 51% | [8]; [17] 3% | [8]; [18] 27% | [8]; at 50.0 µM 59% | [9]; at 1.2 µM 0% | [9]; at 3.7 µM 2% | [9]; at 11.0 µM 4% | [9]; at 33.0 µM 9% | [9]; at 100.0 µM 54% | [10]; [17] 5% | [10]; [18] 27% | [10]; at 50.0 µM 55.6% | [11]; at 1.2 µM 0% | [11]; at 3.7 µM -3% | [11]; [17] -3% | [11]; at 11.0 µM 2% | [11]; at 33.0 µM 11% | [11]; [18] 30% | [12]; at 1.2 µM 0% | [12]; at 3.7 µM -1% | [12]; at 11.0 µM 1% | [12]; at 33.0 µM 4% | [12]; at 100.0 µM 64% | [13]; at 1.2 µM -1% | [13]; at 3.7 µM 0% | [13]; at 11.0 µM 3% | [13]; at 33.0 µM 5% | [13]; at 100.0 µM 64% | [14]; at 1.2 µM 0% | [14]; at 3.7 µM 1% | [14]; at 11.0 µM 3% | [14]; at 33.0 µM 13% | [15]; [17] -3% | [15]; [18] 35% | [15]; at 50.0 µM 42% | [16]; at 1.2 µM 2% | [16]; at 3.7 µM 0% | [16]; at 11.0 µM 7% | [16]; at 33.0 µM 1% | [16]; at 100.0 µM 40%
active: [11]; at 50.0 µM 71.8% | [11]; at 100.0 µM 75% | [14]; at 100.0 µM 78%

Reference: PubChem BioAssay (NCI)
